Compounds with a hit are over-represented: about 1.4% of the library has one in this group of screens.
Mtb MbtI inh = blocks the Mycobacterium tuberculosis siderophore enzyme MbtI | AID 493033 | inhibition, % (test concentration not listed) | 100,000 tested, 0.89% active | purified MbtI enzyme, fluorescence intensity read-out | P9WFX0; in the data active means inhibition mostly above about 56%, no sharp cut-off; inactive means mostly below about 77%
AID504770 = E. coli YBA685 growth inhibition, screen for V. cholerae RctB inhibitors. AID 504770. E. coli YBA685 rctB-dependent plasmid, OD600 growth, 3 h; hits give low values. z-score (concentration not given with the values). 130,000 tested, 0.27% active; in the data active means z-score below about -2, passing the limit was not always enough
MenB inh = blocks the Mycobacterium tuberculosis MenB enzyme. P9WNP5. MenB enzyme assay, absorbance read-out. inhibition, % (concentration not given with the values). 100,000 tested, 0.43% active. AID 540299; in the data active means inhibition above about 21%, passing the limit was not always enough
Target sequence (P9WNP5 whole entry, looked up): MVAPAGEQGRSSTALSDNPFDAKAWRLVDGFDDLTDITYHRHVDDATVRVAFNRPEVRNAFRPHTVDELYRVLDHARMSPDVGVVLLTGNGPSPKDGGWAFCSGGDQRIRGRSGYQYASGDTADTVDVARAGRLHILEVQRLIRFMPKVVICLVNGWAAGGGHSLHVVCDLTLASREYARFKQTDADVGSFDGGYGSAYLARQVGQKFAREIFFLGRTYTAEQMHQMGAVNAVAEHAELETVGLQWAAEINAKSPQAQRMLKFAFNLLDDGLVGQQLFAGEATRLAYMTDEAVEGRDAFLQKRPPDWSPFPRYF
Polio RdRp inh = inhibitors of poliovirus RNA polymerase binding and polymerization; poliovirus polymerase elongation, fluorescence polarization; hits give low values; % elongation, % (compound at 16.7 µg/mL); 150,000 tested, 0.66% active; in the data active means % elongation below about 90%
Large screens that a line does not name were inactive.

C1CCC(N2CCN(C3CCCC3)CC2)C1	MenB inh 32.3
COc1ccc(NC(=S)NN)cc1Cl	Mtb MbtI inh 92.3
CS(=O)(=O)c1nc(-c2ccc(Cl)cc2)n[nH]1	none (no result: Mtb MbtI inh)
COc1ccc(NC(=O)c2c(NCc3ccc(N(C)C)cc3)sc3c2CCC3)cc1	Polio RdRp inh 86.0 (no result: Mtb MbtI inh, AID504770, MenB inh)
COC(=O)c1c(NC(=O)C(F)(F)F)sc2c1CCCC2	Polio RdRp inh 88.0 (no result: Mtb MbtI inh)
Cc1cc(C)c(C(=O)O)c(Cl)n1	Polio RdRp inh 80
COc1ccccc1Nc1nn2c(=O)c3ccc(C(=O)NCCCOC(C)C)cc3nc2s1	none (no result: Mtb MbtI inh, AID504770, MenB inh)
C1COCCNCCOCCN1	Polio RdRp inh 88
Ic1ccc(Nc2nc3nonc3nc2N/N=C\c2ccco2)cc1	MenB inh 28.9
c1ccc(NC2=NCCC2)cc1	none (no result: MenB inh, Polio RdRp inh)
CCOc1ccc(NC(=O)Cc2cccc3c(S(=O)O)cccc23)cc1	Mtb MbtI inh 65
CCCn1nnnc1SCC(=O)c1ccccc1	MenB inh 30.6
O=C(c1ccccc1)N1CCC(O)(c2cccnc2)CC1	none
COCCNc1nc(-c2cccs2)cs1	none
O=C(COc1ccc(Cl)cc1)OCc1ccc(Br)cc1	none (no result: MenB inh)
Cc1scc(-c2ccccc2)[n+]1CCO	Mtb MbtI inh 54
CC(C)(C)C(=O)NC1CCN(S(C)(=O)=O)CC1	MenB inh 31
CCC(=O)C1=C(c2ccc(F)cc2)N(C(=O)CC)n2cnnc2S1	Polio RdRp inh 86 (no result: Mtb MbtI inh, AID504770, MenB inh)
O=S1(=O)CCC(NC(=S)SCCOc2ccccc2)C1 (configuration not stated)	AID504770 -2.95 (no result: Mtb MbtI inh, MenB inh, Polio RdRp inh)
O=C(Nc1sc2c(c1C(=O)O)CCCC2)c1ccc(Br)cc1	Polio RdRp inh 85.0 (no result: Mtb MbtI inh)
Cn1ccnc1SCC(=O)Nc1ccccc1Oc1ccccc1	none (no result: Mtb MbtI inh)
Cc1ccc2[nH]cc(CCNS(C)(=O)=O)c2c1	MenB inh 26
CCCn1c2ccc(F)cc2c2nc3n(c(=O)c21)CCS3	none
Cc1cc2c(cc1S(=O)(=O)NCCCc1ccccc1)OCC(=O)N2	none
CCOc1ccc(NC(=O)CC(=O)Nc2ccc(OCC)cc2)cc1	none
Cc1nc(-c2ccccn2)nc(NCCc2ccccc2)c1Cl	none (no result: Mtb MbtI inh, MenB inh, Polio RdRp inh)
COc1cc(CC(=O)Nc2cc(Cl)ccc2Sc2nncn2C)cc(OC)c1OC	none
Cc1nnc(SCc2ccc(C#N)cc2)n1C1CC1	none
COc1ccc(C(=O)Nc2nc3c(s2)CCc2cc(OC)ccc2-3)cc1	Polio RdRp inh 80 (no result: Mtb MbtI inh, AID504770, MenB inh)
CCOC(=O)Cn1cc(/C=C2\C(=O)NC(=O)N(c3ccc(F)cc3)C2=O)c2ccccc21	none
Cc1ccc(S(=O)(=O)c2ccc(C)cc2)cc1	none
CCOC(=O)CC(=O)c1c[nH]c2ccccc12	AID504770 -2.2 (no result: Mtb MbtI inh)
Cc1ccc(S(=O)(=O)N(C)c2ccccc2)cc1	none
CC1(C)CC(=O)C(C(c2ccc(F)cc2O)C2C(=O)CC(C)(C)CC2=O)C(=O)C1	none (no result: Mtb MbtI inh)
COc1ccc(Cl)cc1CN1CCCCC1	none (no result: Mtb MbtI inh)
CC1=C(c2ccc(Cl)cc2)S(=O)(=O)N=C1N1CCC(C(=O)NCc2ccccc2F)CC1	none (no result: Mtb MbtI inh, AID504770, MenB inh)
CCSc1nc(=O)[nH]c2c1CCCC2	none
O=S1(=O)CCC(N/N=C/c2ccccc2O)C1 (configuration not stated)	Polio RdRp inh 20
O=C1NC(=S)C(=C2CCCC2)S1	Mtb MbtI inh 77
CCN(CC)Cc1cc(C(C)C)c(O)c(C(C)C)c1	none (no result: Mtb MbtI inh, MenB inh, Polio RdRp inh)
N#Cc1c(Nc2ccccc2)s[nH]c1=O	AID504770 -2.6
C=CCn1c(SC2CCCC2=O)nnc1-c1ccc(Cl)cc1 (configuration not stated)	none
COC(=O)C1C(=O)NC(S)=C(C#N)C1c1ccccc1Cl (configuration not stated)	Mtb MbtI inh 87
CCOCCCN=C1SCC(CC)N1C(=O)c1ccc(C#N)cc1 (configuration not stated)	Polio RdRp inh 89.0
O=c1[nH][nH]c(=S)n1C1CCCCC1	Mtb MbtI inh 57
COc1cccc(C(=O)Nc2cc3cc(OC)ccc3oc2=O)c1	Polio RdRp inh 85 (no result: Mtb MbtI inh, AID504770, MenB inh)
CC1CCc2nc(SC3CC(=O)C4OCC3O4)nc(C(F)(F)F)c2C1 (configuration not stated)	none (no result: Mtb MbtI inh)
CCOC(=O)c1c(NC(=O)c2ccc(S(=O)(=O)N(C)C)cc2)sc2c1CCN(C)C2	none (no result: Mtb MbtI inh, AID504770, MenB inh)
O=C(Cn1ncc2ccccc21)Nc1ccc(Br)cc1F	none
S=c1[nH]nc(-c2ccncc2)o1	Mtb MbtI inh 96.7 (no result: MenB inh, Polio RdRp inh)
CCOc1ccccc1C(=O)Nc1ccccc1	none
O=C(O)c1cn(C2CC2)c2cc(N3CCNCC3)c(F)cc2c1=O	AID504770 -3.4
O=C(COC(=O)c1ccc2c(c1)NC(=O)CS2)NCc1cccs1	Polio RdRp inh 11.0
O=C(Cc1c(F)cccc1Cl)NCCCn1ccnc1	MenB inh 40.5
S=C(NC1CCCCC1)Sc1ccc(Cl)cc1	Mtb MbtI inh 56.3
COc1ccc(N2CCN(/C=C3\C(=O)N(c4ccc(C)cc4)C(=O)c4ccccc43)CC2)cc1	none
CCN(CC)CCC(=O)c1ccc(OC(C)C)cc1	Mtb MbtI inh 65.5
CC(C)(C)S(=O)(=O)Cc1noc(-c2ccc(OC(F)(F)F)cc2)n1	none (no result: Mtb MbtI inh, MenB inh, Polio RdRp inh)
O=C(O)c1ccc(NC2OC(CO)C(O)C2O)cc1 (configuration not stated)	Polio RdRp inh 90.0 (no result: Mtb MbtI inh)
COc1cc(Cc2cnc(N)nc2N)cc(OC)c1OC	AID504770 -3.1
COc1ccccc1CNC(=O)c1cnc(SC)nc1C	none (no result: Mtb MbtI inh, AID504770, MenB inh)
NC(=O)CSc1nnc(COc2ccccc2Cl)n1C1CC1	none (no result: Polio RdRp inh)
CCCCOC(=O)c1ccc2c3c(onc13)-c1ccccc1C2=O	none
CN(C)c1ccc(NC(=O)CSc2nc(N)cc(=O)[nH]2)cc1	MenB inh 28
CC(C)c1ccc(C=C2C(=O)NC(=O)NC2=O)cc1	Polio RdRp inh 77
S=c1[nH]nc(COc2ccccc2Cl)n1C1CC1	Mtb MbtI inh 84 (no result: Polio RdRp inh)
Cc1cccc2nc(CSC(=S)NCc3cccnc3)cn12	AID504770 -3.7 (no result: Mtb MbtI inh, MenB inh, Polio RdRp inh)
Cc1cc(C(=O)O)no1	MenB inh 32
N#CC(C#N)=Cc1cc2c(cc1Br)OCO2	Polio RdRp inh 70
COC(=O)CSc1nc2ccccc2s1	none
CCOC(=O)CN=C(c1ccccc1)c1ccccc1	none (no result: Mtb MbtI inh)
CCN1CCN(c2ncc3c(n2)CCN(Cc2cc(F)cc(F)c2)C3)CC1	Polio RdRp inh 86.0 (no result: Mtb MbtI inh, AID504770, MenB inh)
COc1ccc(C(=O)n2c3c(c(=O)n2-c2ccccc2)Cc2ccc(OC)cc2O3)cc1	MenB inh 54
O=c1oc2ccc(Br)cc2cc1-c1csnn1	none
NS(=O)(=O)c1ccc(Br)cc1I	none (no result: Mtb MbtI inh, MenB inh, Polio RdRp inh)

Compound activity deposited in PubChem BioAssay by ICCB-Longwood Screening Facility, Harvard Medical School.
